Most compounds without a hit are left out; they make up all but 4.6% or so of the library.
NALP3 yeast inh = NALP3 inhibition in yeast. hit rate 0.39% among 330,000. Yeast reconstituted NLRP3/ASC/caspase-1, beta-gal luminescence, 24 h. inhibition, % at 10 µM;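 active means inhibition of 50% or more; inactive means inhibition below 50%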;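 further: plate controls were induced DMSO wells for no effect and uninduced yeast grown without galactose for full effect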
SKKanGAS inh = inhibitors of SKKanGAS S. pyogenes growth in kanamycin (SK-promoter or general growth effect) | AID 1662 | inhibition, % at 7.5 µM | BacTiter-Glo, 6 h | hit rate 1.3% among 300,000;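 active means mean replicate score, as percent of positive control median, at least 50; inconclusive means mean below 50 but one replicate at or above 50; inactive means mean and every replicate below 50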;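 further: strain carries kanamycin resistance gene driven by streptokinase promoter and grows in 40 µg/ml kanamycin; loss of luminescence reflects streptokinase promoter inhibition or plain growth inhibition; 0% = median of DMSO wells and 100% = positive control at its reference dose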
TIM10 inh = growth inhibitors of TIM10 yeast strain | S. cerevisiae TIM10 strain growth, BacTiter-Glo luminescence, 24 h | inhibition, % at 10 µM | hit rate 1.4% among 330,000;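 active means inhibition of 40% or more at the single tested concentration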;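 further: wild-type TIM10 isogenic control strain grown at permissive 25 °C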
tim23-1 inh = tim23-1 yeast growth inhibition; S. cerevisiae tim23-1 growth, BacTiter-Glo luminescence, 24 h; inhibition, % at 20 µM; hit rate 1.3% among 330,000; AID 463212;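 active means growth inhibition of the mutant yeast at or above 50%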;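 further: temperature-sensitive mutant grown at 25 °C; plate controls were DMSO-treated mutant yeast for no effect and medium wells lacking yeast for full effect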
tim10-1 inh = tim10-1 yeast growth inhibition; hit rate 2.2% among 330,000; S. cerevisiae tim10-1 ts strain growth, BacTiter-Glo, 24 h; AID 463190; inhibition, % at 20 µM;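 active means inhibition of at least 40%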;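 further: mutant grown at 25 °C; 0% = DMSO wells with yeast and 100% = wells holding no yeast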
TIM10 conf = TIM10 yeast growth inhibition, confirmed; inhibition, % at 10 µM; hit rate 63% among 4,600; shares compounds with TIM10 inh; S. cerevisiae tim10 strain growth, BacTiter-Glo luminescence, 24 h;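 active means inhibition of yeast growth at or above a set limit in either of two replicates at 10 µM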;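 further: this counterscreen used the strain with wild-type TIM10; 0% = yeast with DMSO and 100% = medium wells lacking yeast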
An asterisk follows results filed as active; ? = inconclusive; . = no result shown.

SMILES	NALP3 yeast inh	SKKanGAS inh	TIM10 inh	tim23-1 inh	tim10-1 inh	TIM10 conf
NC(=O)c1ccc(NC(=O)CS(=O)(=O)c2cn(CC(=O)N3CCCCC3)c3ccccc23)cc1	15	-4	4	6	12	.
O=C(O)C1C2CCC(O2)C1C(=O)Nc1ccccc1Br (centres undefined)	16	3	-1	6	7	.
Cc1sc(NC(=O)c2ccco2)c(CN2CCN(c3ccc(F)cc3)CC2)c1C	25	13	6	0	5	.
COc1ccc(NC(=O)COC(=O)C2CCN(S(=O)(=O)c3cccs3)CC2)cc1OC	8	.	-6	4	-1	.
COc1ccc(Nc2cc(C)nc(N3CCN(C(=O)c4ccc5c(c4)OCO5)CC3)n2)cc1	4	11	2	4	-2	.
O=C(Nc1ccccc1Cl)C1C2CCC3C(CCC21)C3(Cl)Cl (centres undefined)	14	-4	2	9	17	.
FC(F)(F)c1cccc(NC(=S)NCc2ccccc2)c1	-1	28	47*	32	35	49*
Cc1ccc(S(=O)(=O)NC2CCCc3ccccc32)cc1C (centres undefined)	9	15	45*	12	35	-4
CC(=O)Nc1ccc(/C=C(\C#N)C(=O)NC2CCCCC2C)cc1 (centres undefined)	16	7	68*	47	38	45*
CCOc1ccc(/C=N/NC(=S)Nc2c(C)cccc2C)cc1	27	11	52*	31	36	4
Cc1cc(Cl)ccc1OCC(=O)NNC(=O)c1cccnc1	3	-2	80*	2	-22	-7
CCC(C(=O)N(C(C)C)C(C)C)c1ccccc1 (centres undefined)	23	.	-7	-6	7	.
O=C(Nc1nc2c(F)cc(F)cc2s1)C1CC1	26	-1	18	22	28	.
CC(C(=O)N1CCc2ccccc21)N1CCN(S(=O)(=O)c2cccc(C(F)(F)F)c2)CC1 (centres undefined)	6	.	26	33	18	.
Cc1cc(C(=O)N/N=C/c2ccc(-c3cccc(Cl)c3)o2)n[nH]1	31	0	-19	-4	-26	.
O=S(=O)(/N=C(/Nc1cccc2ccccc12)c1ccccc1)c1cccs1	-29	0	43*	30	24	23
CCOC(=O)C1=C(COC(=O)COc2ccc(C(=O)CC)cc2)NC(=O)NC1C (centres undefined)	18	-5	-3	-11	1	.
c1ccc(Cn2c(-c3ccco3)nc3nc4ccccc4nc32)cc1	14	11	43*	27	35	-21
CCN=c1scc(-c2ccccc2)n1/N=C/c1ccccn1	12	-6	45*	35	36	24
N#Cc1ccc(Oc2ncccn2)cc1	0	5	2	-5	18	.
COc1cccc(/C=N/n2cnc3cc(C)c(C)cc32)c1OC	22	1	42*	27	35	36*
C[C@]1(CO)CCC[C@@]2(C)C1CC[C@@H](CO)[C@@H]2CCc1ccoc1 (some centres undefined)	48	4	4	28	19	.
O=C(Nc1ccc(Cl)c([N+](=O)[O-])c1)C(Sc1ccccc1)c1ccccc1 (centres undefined)	22	23	42*	32	27	43*
Cc1cccc(NNC(=S)Nc2c(C)cccc2C)c1	32	16	45*	42	23	36*
CCN(CC)c1ccc(-c2n[nH]c(=S)n2-c2ccccc2)cc1	17	-1	41*	32	21	27
SMILES	NALP3 yeast inh	SKKanGAS inh	TIM10 inh	tim23-1 inh	tim10-1 inh	TIM10 conf
O=S(=O)(Nc1cc(Cl)ccc1N1CCCCC1)c1cccs1	0	8	40*	33	37	20
CC(C)CC(=O)NC(=S)Nc1ccc(NC(=O)c2cccs2)cc1	14	6	51*	21	8	30
CC(C)(C)SCCNS(=O)(=O)c1ccc(Cl)cc1	16	-3	7	38	32	.
CC(NC(=O)c1cc2ccccc2oc1=O)c1ccccc1 (centres undefined)	30	1	-20	23	-11	.
CSC1=N/C(=C\c2ccc(Br)o2)C(=O)S1	8	-2	9	36	16	.
O=C(c1ccc(CNS(=O)(=O)c2cccc(Cl)c2)cc1)N1CCCCC1	9	6	5	14	25	.
Cc1cc(C)cc(CC2CC(=O)N(c3ccc(Cl)cn3)C2=O)c1 (centres undefined)	25	-5	51*	48	29	23
COc1ccccc1CC(=O)N(Cc1ccccc1)c1cccc(C)c1	1	4	7	17	20	.
CCCN(C(=O)c1cc(C)ccc1C)c1c(N)n(Cc2ccccc2)c(=O)[nH]c1=O	-1	.	12	10	8	.
Cc1ccccc1-n1c(-c2csc3ccccc23)n[nH]c1=S	8	-10	40*	32	35	-30
Cc1cccc(C(=O)Nc2cccc(C(=O)N/N=C/c3ccncc3)c2)c1	14	-3	5	10	12	.
O=C(CN1CCN(S(=O)(=O)c2ccc(F)cc2)CC1)Nc1ccc(Cl)cn1	18	10	-5	27	6	.
S=C(NCc1cccs1)Nc1ccc(Br)cc1Cl	32	26	41*	39	21	46*
Oc1ccc(-c2c(-c3ccsc3)sc3ccccc23)cc1	8	108*	48*	41	30	61*
O=C(Nc1ccccc1)C1=C[C@H](c2ccccc2)C[C@H](OCCCCO)O1	13	6	-16	17	20	.
COc1cc(Cl)c(C)cc1NC(=O)COc1ccc(C)nc1[N+](=O)[O-]	21	.	3	18	9	.
CCc1cc2c(=O)[nH]c(N3CCCC3)nc2s1	14	-2	1	3	14	.
CC(C)(C)c1cc(NCc2ccccn2)n2ncc(-c3ccccc3)c2n1	28	108*	52*	43	28	42*
C=CCn1c(-c2ccc(OC)cc2)csc1=Nc1c(C)n(C)n(-c2ccccc2)c1=O	6	9	42*	48	37	33*
CSc1cc(-c2ccc(Cl)cc2)c(C(=O)NN)s1	-7	20	44*	-17	25	27*
CCOc1ccc(C(=O)NCc2ccco2)cc1OC	18	-1	-1	-12	6	.
Oc1ccc(Br)cc1/C=N/n1c(C2CCCCC2)n[nH]c1=S	2	-1	44*	50	-3	56*
CCc1ccccc1NC(=O)CNC(=O)c1ccc(-n2cncn2)c([N+](=O)[O-])c1	25	-1	17	16	3	.
O=C1CSC(c2cn(-c3ccccc3)nc2-c2cc3ccccc3oc2=O)N1Cc1ccco1 (centres undefined)	2	2	42*	27	33	8
CCn1c(=O)c([N+](=O)[O-])c(Cl)c2ccccc21	9	12	78*	37	33	79*
